# Hits are enriched below; roughly 4.1% of the tested compounds scored in any of these assays.
# PolyA inh: polyadenylation inhibitors in yeast reporter cells, primary screen, luminescence, S. cerevisiae. actives 0.02% (n = 300,000). AID 1875, 2009. activity score, % at 12 µM. S. cerevisiae SKY197-pL101 polyadenylation reporter, beta-gal luminescence; efflux-impaired pdr1/pdr3 knockout yeast; score 100 = 6 SD above DMSO;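 active = lowest replicate activity score at least 50, where 100 means six control SD above control mean; inconclusive = lowest score under 50 but half or more replicates reach 50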;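 also: yeast exposed to compound for 9 h at 30 °C; higher score means more reporter readthrough which indicates perturbed polyadenylation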
# ssDAF-12 act: S. stercoralis DAF-12 nuclear receptor activators, primary screen, cell-based, luminescence, HEK293, GRIP1 co-expression, lit1-tk-luc; actives 1% (n = 370,000); HEK293 ssDAF-12/GRIP1 lit1-tk-luc reporter; % of 3 µM dafachronic acid response; activation, % at 6.8 µM;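 active = activation above the mean over all tested compounds plus 3 SD, cut at about 0.9% in these data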;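 also: 0% = DMSO-only wells and 100% = 3 µM delta7-dafachronic acid wells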
# hcDAF12 agonist: H. contortus DAF-12 nuclear receptor activators, primary screen, cell-based, luminescence, HEK293, lit1-tk-luc reporter. HEK293 hcDAF-12 lit1-tk-luc reporter; 0% DMSO, 100% Δ7-dafachronic acid. activation, % at 6.8 µM. actives 1.4% (n = 370,000);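 active = activation above the mean of all tested compounds plus 3 SD, cut at about 5.5% in these data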;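 also: 100% = response to 3 µM Δ7-dafachronic acid high control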
# hgDAF12 agonist: H. glycines DAF-12 receptor agonists, primary screen, cell-based, luminescence, HEK293, GAL4 fusion, UAS-luciferase; HEK293 GAL4-hgDAF12 UAS-luciferase reporter, agonist luminescence; normalized to butyrate control; activation, % at 6.8 µM; actives 1.8% (n = 370,000); AID 687014, 2013;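 active = activation above a cutoff set at the mean of all screened compounds plus 3 SD, cut at about 10% in these data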;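 also: 0% = DMSO wells and 100% = sodium butyrate wells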
# DAX1 inh-1: DAX1 (NR0B1) inhibitors on StAR promoter, primary screen, cell-based, luminescence, SF-1 (NR5A1), full-length DAX-1 | HEK293T StAR-luciferase reporter, SF-1/DAX-1 repression relief | inhibition, % at 6.8 µM | actives 1.1% (n = 370,000);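 active = inhibition above the mean over all tested compounds plus 3 SD, cut at about 3.6% in these data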;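 also: 0% = DAX-1 cells with DMSO and 100% = cells lacking DAX-1 with DMSO; higher inhibition means more luminescence from relief of DAX-1 repression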
# DAX1 inh-2: DAX1 (NR0B1) inhibitors, primary screen, cell-based, HEK293, Gal4-DAX1, luciferase luminescence. HEK293 Gal4-DAX1 luciferase reporter. inhibition, % at 6.75 µM. actives 0.99% (n = 340,000). AID 504766, 2011;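 active = inhibition above the mean over all tested compounds plus 3 SD, cut at about 4.2% in these data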;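 also: 0% = DAX1-transfected cells with DMSO and 100% = empty-vector control cells with DMSO; inhibition shows as a rise in luminescence from relieved DAX1 repression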
# Target sequence (P51843 207-470 limits assumed): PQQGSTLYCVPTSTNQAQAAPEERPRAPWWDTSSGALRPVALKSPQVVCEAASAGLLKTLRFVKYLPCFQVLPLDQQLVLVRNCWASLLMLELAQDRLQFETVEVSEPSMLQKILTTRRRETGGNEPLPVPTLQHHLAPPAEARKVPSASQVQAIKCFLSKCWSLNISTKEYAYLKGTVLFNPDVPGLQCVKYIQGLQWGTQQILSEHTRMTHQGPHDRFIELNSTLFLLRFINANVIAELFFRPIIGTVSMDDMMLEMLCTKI
# LXRb hcDAF ctr: LXR agonists, Gal4 luciferase reporter, confirmation, counter-screen for hcDAF-12 agonist project, cell-based, luminescence, HEK293, H. contortus campaign | HEK293 Gal4-LXR tk-luc reporter, 24 h; normalized: DMSO 0%, positive control 100% | 3,400 tested, under 10 active | AID 743027, 2013 | shares compounds with hcDAF12 agonist | activation, % at 6.8 µM;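 active = mean percent activation of the reporter above a cutoff set as the average over tested compounds plus their standard deviation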
# Target sequence (P55055 whole entry, looked up, the tested form may be a part): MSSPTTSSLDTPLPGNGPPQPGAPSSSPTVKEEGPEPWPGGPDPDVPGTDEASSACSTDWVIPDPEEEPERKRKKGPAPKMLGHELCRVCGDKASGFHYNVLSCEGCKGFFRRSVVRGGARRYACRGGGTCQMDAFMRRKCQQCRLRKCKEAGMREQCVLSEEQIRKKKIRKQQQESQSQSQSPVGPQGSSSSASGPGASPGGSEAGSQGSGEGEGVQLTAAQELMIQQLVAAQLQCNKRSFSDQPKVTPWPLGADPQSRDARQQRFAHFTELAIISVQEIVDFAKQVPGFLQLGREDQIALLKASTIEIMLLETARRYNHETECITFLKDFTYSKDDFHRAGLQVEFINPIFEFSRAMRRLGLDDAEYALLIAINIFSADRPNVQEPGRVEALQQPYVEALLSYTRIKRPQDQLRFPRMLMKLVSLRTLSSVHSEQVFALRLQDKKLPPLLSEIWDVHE
# hcDAF12 conf: H. contortus DAF-12 receptor agonists, confirmation, cell-based, luminescence, HEK293, lit1-tk-luc, triplicate | shares compounds with hcDAF12 agonist | HEK293 hcDAF-12 lit1-tk-luc reporter; % of Δ7-dafachronic acid response | activation, % at 6.8 µM | actives 61% (n = 3,400) | AID 743032, 2013;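 active = mean activation across triplicate tests above the threshold derived from the earlier primary screen, cut at about 5.5% in these data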;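 also: 0% = DMSO only wells and 100% = 3 µM Δ7-dafachronic acid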
# Starred values were filed as active, the others as inactive; ? = inconclusive; / = no result shown.
SMILES,PolyA inh,ssDAF-12 act,hcDAF12 agonist,hgDAF12 agonist,DAX1 inh-1,DAX1 inh-2,LXRb hcDAF ctr,hcDAF12 conf
Cc1ccc2oc(/N=C(\N)NC(=O)C3CC3)nc2c1,-24.3,0.4,6.6*,9.9,-0.3,-5.8,1.6,7.0*
O=C(NC1CCCCN(Cc2ccc(Cl)cc2)C1=O)c1ccc2ccccc2c1 (centres undefined),/,-0.8,-3.4,5.1,1.3,/,/,/
COc1ccccc1C(=O)NNC(=O)c1ccc(NS(=O)(=O)c2cccs2)cc1,-7.7,0.8,10.2*,-0.7,2.0,1.1,-0.1,6.4*
CCNC(=O)COc1ccc2ccccc2c1,-0.7,-0.5,1.3,7.2,0.9,1.2,/,/
O=C(Nc1cc(-c2nc3ccccc3s2)ccc1Cl)c1ccc2c(c1)OCO2,2.3,1.6*,9.9*,11.0*,1.6,3.0,0.2,6.3*
O=C(Nc1ccccc1)c1cn2ccccc2n1,1.9,-0.4,7.0*,9.8,3.3,-3.7,1.2,4.8
O=C(CC1NCCc2ccccc21)Nc1ccc(Oc2ccccc2)cc1 (centres undefined),2.8,-1.0,-1.7,-1.3,0.2,-0.5,/,/
CC(CC(=O)N1CCc2ccccc21)n1cccn1 (centres undefined),4.5,0.1,10.6*,8.2,2.8,0.6,0.0,5.7*
O=C(Nc1ccc2c(c1)OCCO2)C(c1ccncc1)n1c(=O)c(-c2cc3ccccc3[nH]2)nc2ccccc21 (centres undefined),/,1.6*,8.8*,12.1*,2.6,/,1.1,15.0*
CC(C)NS(=O)(=O)c1ccc(OCC(=O)Nc2ccc(F)cc2F)cc1,-5.6,/,/,/,/,-0.2,/,/
COc1cc(C2Nc3ccccc3C(=O)N2c2ccccc2OC)ccc1O (centres undefined),-2.2,-0.7,-1.1,1.3,0.5,0.1,/,/
C[C@@H]1Cc2cc(O)cc(O)c2C(=O)O1,/,-0.4,-0.5,2.2,0.2,/,/,/
CCOc1ccc(NC(=O)c2cccc3ccccc23)cc1,-3.0,-1.8,-0.6,10.2,-0.6,-1.1,/,/
Nc1ccc(-c2nc3ccc(N)cc3[nH]2)cc1,6.5,-2.0,-0.9,-2.0,0.5,-0.7,/,/
O=C(Nc1nc2ccc(S(=O)(=O)N3CCCCC3)cc2s1)c1cccnc1,4.4,-1.3,-1.0,1.9,-1.0,1.4,/,/
Cc1ccc(NCC(=O)c2ccccc2)cc1Cl,-20.9,-0.1,7.7*,2.0,-0.3,0.7,-0.1,3.3
Cc1cc(/C=C2\Cc3ccccc3C2=O)c(C)n1-c1ccccc1,-14.2,0.7,9.0*,8.0,1.3,-0.8,0.2,-0.9
CCOC(=O)c1[nH]c2ccccc2c1NC(=O)CC(C)(C)C,-14.1,-0.1,6.8*,4.6,-0.3,-1.1,0.0,5.1
Cc1nnc(SCC(=O)c2ccc(Cl)cc2)n(N)c1=O,/,0.7,9.6*,7.3,2.9,0.8,0.8,3.5
CC[C@@]1(C(=O)OC)N[C@H](CN(C)C(=O)Nc2ccc(F)cc2)[C@@H]2C(=O)N(Cc3ccccc3)C(=O)[C@@H]21,/,-0.1,0.0,1.2,-0.4,-0.7,/,/
COc1ccc2ccccc2c1C=NNC(=O)CN1CCN(Cc2ccccc2)CC1,/,-1.8,-0.6,3.6,-1.4,/,/,/
c1cncc(-c2nc(-c3ccc4c(c3)OCO4)cs2)c1,-16.0,0.2,6.8*,12.5*,2.2,0.7,0.9,4.6
Brc1ccc(C2Nc3cccc4cccc(c34)N2)s1,/,0.5,6.6*,5.4,0.2,-0.1,-0.2,3.7
CCc1ccc(-c2nc(-c3ccncc3)no2)cc1,/,0.7,8.2*,10.9*,3.5,0.5,1.6,8.3*
CC(=O)c1ccc(OCc2cc(C(=O)NCC3CCCCO3)no2)cc1 (centres undefined),14.6,-0.6,-1.1,3.7,0.0,2.0,/,/
SMILES,PolyA inh,ssDAF-12 act,hcDAF12 agonist,hgDAF12 agonist,DAX1 inh-1,DAX1 inh-2,LXRb hcDAF ctr,hcDAF12 conf
CCOC(=O)c1[nH]c(C)c(C(=O)NCc2ccccn2)c1C,14.0,-0.9,-0.7,0.5,-0.6,-0.1,/,/
O=C1NC2(CCCCCC2)C(=O)N1Cc1ccc(Br)cc1,-3.4,-1.3,-2.8,-2.8,0.7,0.4,/,/
CCSc1nnc(NC(=O)c2ccccc2)s1,-7.8,0.0,4.5,8.6,2.5,0.2,/,/
Cc1ccc(S(=O)(=O)NCCCCCCNS(=O)(=O)c2ccc(C)cc2)cc1,/,-1.6,-2.3,-1.1,-1.8,1.1,/,/
Nn1cnc2scc(-c3ccc(Cl)cc3)c2c1=O,-3.4,1.7*,6.9*,9.1,-0.3,1.1,0.1,1.0
Nc1nc2ncccn2c1-c1ccc(C(F)(F)F)cc1,/,0.1,6.9*,-1.7,-0.8,/,-0.2,-0.7
COc1ccccc1Nc1ncc(-c2cccs2)s1,1.5,1.3*,10.7*,9.3,1.8,2.5,1.3,15.1*
Fc1cccc2sc(Nc3nc4ccccc4s3)nc12,3.4,0.0,11.9*,0.4,1.2,1.7,0.6,10.9*
Cc1ccc(C(=O)Nc2cccnc2Cl)cc1Cl,0.5,0.6,8.0*,8.1,1.4,6.0*,0.5,5.0
Cc1[nH]c2ccccc2c1C(=O)c1c(N)[nH]c(C(=O)c2ccc(Br)cc2)c1-c1ccc(Br)cc1,/,-0.9,-1.6,8.9,2.2,/,/,/
C=CCN1CCN(C(=O)c2oc3ccccc3c2C)CC1,8.6,-0.8,7.5*,0.4,0.5,-0.1,-0.2,1.8
Cc1ccc(C(=O)NC(=S)Nc2c(C)ccc3nsnc23)cc1,-1.6,1.6*,7.6*,-0.5,-0.1,-0.4,-0.3,3.4
